Sampled rows, rich in hits. Any-hit rate of the full collection: about 1.8%.
PrPC surface inh – inhibitors of human cell surface prion protein PrPC, primary screen, cell-based, TR-FRET; inhibition, % at 13.8 µM; TR-FRET read-out; hit rate 0.43% among 370,000; in the data active = inhibition above about 24%; also: 0% = median of the test wells and 100% = reference compound wells
MazEF act – activators of E. coli MazEF toxin-antitoxin RNase, primary screen, biochemical, fluorescence, uHTS; Endoribonuclease toxin MazF (Escherichia coli (strain K12)), P0AE70; FAM/BHQ RNA-DNA oligo cleavage fluorescence, 5 h; activation, % at 20 µM; hit rate 0.32% among 350,000; AID 504720, 2011; in the data active = activation above about 50%
Target sequence (P0AE70 whole entry, looked up): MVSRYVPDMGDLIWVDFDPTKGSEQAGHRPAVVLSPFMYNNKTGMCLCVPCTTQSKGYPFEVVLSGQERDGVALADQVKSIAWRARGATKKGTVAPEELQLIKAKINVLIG
PrP 5UTR inh – inhibition of PrP 5' UTR reporter expression; cell-based PrP 5' UTR mRNA reporter, plate reader; inhibition, % (concentration not given with the values); hit rate 0.35% among 340,000; AID 488862, 2010; in the data active = inhibition above about 52%; also: 0 = median of the neutral control wells
PriA SSB inh – inhibitors of Klebsiella pneumoniae PriA binding to SSB C-terminal tail, primary screen, biochemical, AlphaScreen. inhibition, % at 33 µM. AlphaScreen SSBct-PriA binding, biotinylated peptide. hit rate 0.6% among 430,000; in the data active = inhibition mostly above about 37%, no sharp cut-off; inactive = mostly below about 20%;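 also: plate controls were negative control peptide for no effect and reference peptide for full effect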
PfHsp40 yeast – rescue of yeast from PfHsp40 toxicity, primary screen, S. cerevisiae, ATP luminescence; growth rescue, % at 12.5 µM; S. cerevisiae expressing PfHsp40, growth rescue; hit rate 0.68% among 340,000; in the data active = growth rescue above about 28%, passing the limit was not always enough;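 also: yeast W303a lacking pdr1 and pdr3 grown in galactose medium; growth measured after three days at 30 °C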
* marks the source's active call; other numbers are inactive results; nt = no result given; + = active, no number; ! = not active in a repeat.

SMILES	PrPC surface inh	MazEF act	PrP 5UTR inh	PriA SSB inh	PfHsp40 yeast
O=c1[nH]c(CSc2nc3ccccc3[nH]2)nc2c1cnn2-c1ccccc1	4	-2	-6	7	1
Cc1nnc(N2C(=O)C(O)=C(C(=O)c3ccco3)C2c2ccc(F)cc2)s1 (centres undefined)	2	2	-16	-6	0
CCOC(=O)NC(=O)C(/C=N/c1sccc1C(=O)OC)=C(\C)O	5	2	-13	nt	-1
CC(Sc1nnc(-c2ccc(OC(F)F)cc2)o1)C(=O)NCC1CCCO1 (centres undefined)	-6	4	-15	-12	-2
COC[C@H]1OC(=O)c2coc3c2[C@@]1(C)C1=C(C3=O)[C@@H]2CCC(=O)[C@@]2(C)C[C@H]1OC(C)=O	-11	67*	15	-16	123*
CCOC(=O)c1cnc(-n2[nH]c(C)c(Cc3ccccc3)c2=O)[nH]c1=O	-4	-11	-5	84*	11
COc1cccc(-c2sc3ccc(OC)cc3c2-c2ccc(OCCN(C)C)cc2)c1	-16	14	-6	-10	31*
Nc1cc2c3ccccc3ccc2c2ccccc12	-3	15	-113	-9	249*
CN(C)c1ccc(N=Nc2cccc(F)c2)cc1	-8	-8	-139	32	0
S=C(NCc1ccco1)Nc1ccc(Oc2ccc(Cl)cc2)cc1	-1	-16	-9	5	194*
CCOC(=O)c1c(C)[nH]c(N=Nc2ccccc2C)c1C	-5	-2	-35	62*!	0
COc1ccc(CSc2ncccc2-c2nc(-c3cccs3)no2)cc1F	nt	nt	nt	-11	nt
CC(C)(C)OC(=O)N1CSC[C@H]1C(=O)NC[C@H](CC(=O)O)c1ccc(Cl)cc1	-2	2	-4	1	0
CCCCCn1c(NS(=O)(=O)c2ccccc2)c(S(=O)(=O)c2ccc(C)cc2)c2nc3ccccc3nc21	nt	nt	nt	76*	nt
COc1ccc(NC(=O)COC(=O)CC23CC4CC(CC(C4)C2)C3)c([N+](=O)[O-])c1	-7	-9	-7	66*	3
c1ccc(-c2cnn3c(-c4ccccc4)c(-c4ccccc4)nc3n2)cc1	-6	+	-1	-3	-2
C=CCNc1nc(Cl)nc(Nc2cc(Cl)ccc2OC)n1	-2	58*	14	-3	-1
CCOC(=O)C(C)Oc1cccc2c(=O)n(CC(=O)NCCc3ccccc3)ccc12 (centres undefined)	4	6	-70	0	-1
O=C(O)c1ccccc1Nc1ccc([N+](=O)[O-])cc1C(=O)O	1	-3	-28	-2	0
CNc1nc(-c2ccccn2)cs1	nt	nt	nt	118*	nt
N/C(=N/OC(=O)COc1ccc(Cl)cc1)c1ccccn1	nt	nt	nt	-9	nt
COc1ccc(C(=O)NC(=S)NNC(=O)c2ccccc2C)cc1	-3	2	-17	2	105*
O=C(NN=Cc1cc(O)ccc1Br)c1cccnc1	nt	nt	nt	46*	nt
C[C@H]1COC(=O)[C@H](Cc2ccc(F)cc2)C/C=C\C[C@@H](CC(=O)N(CCO)Cc2ccccc2)C(=O)N1	2	4	-20	-17	55*
COc1ccc(Br)cc1C1NC(=O)NC1=O (centres undefined)	nt	nt	nt	47*	nt
SMILES	PrPC surface inh	MazEF act	PrP 5UTR inh	PriA SSB inh	PfHsp40 yeast
CCOC(=O)c1ccc(NC(=O)/C=C/c2cccs2)cc1	4	11	-71	-8	164*
Cc1ccc(Nc2nc(N)nc(-c3oc4ccccc4c3C)n2)cc1	nt	-21	70*	0	3
O=C(Cn1ccc2ccccc21)Nc1cc(N2CCN(Cc3ccccc3)CC2)ncn1	nt	nt	nt	44*	nt
CSc1nc2ccc3nc(NC(=O)CCc4ccccc4)sc3c2s1	nt	nt	nt	0	nt
COc1cccc(OC)c1OCCOCCn1cnc2ccccc2c1=O	5	0	-33	3	1
CCCCNC(=O)/C(C#N)=c1\s/c(=C\c2ccccc2OC(F)F)c(=O)n1CCCOC	13	85*	1	nt	-1
Cc1ccc([N+](=O)[O-])cc1N=C(c1ccc([N+](=O)[O-])cc1)N1CCOCC1	-5	7	-16	16	-1
N#CCN1CCC(COCc2ccc(Cl)cc2)CC1	nt	nt	nt	-2	nt
COc1ccccc1-c1sc2cc3c(cc2c1-c1ccc(OCCN2CCCCC2)cc1)OCO3	4	-9	-23	14	43*
c1ccc2sc(NC3=NCCN3)nc2c1	2	-6	-52	-5	186*
COc1cc(-c2nc3cnccn3c2Nc2ccc3c(c2)OCCO3)ccc1O	-3	8	-7	22	0
COc1cc(NC(=O)COc2ccccc2[N+](=O)[O-])ccc1NC(=O)c1ccco1	-5	-24	-13	-10	1
Cc1csc2nc(O)c(C(=O)NCCCc3ccccc3)c(=O)n12	1	8	-11	-8	289*
CCn1c2ccc(C)cc2c2nc3cc(C(=O)O)ccc3nc21	-4	-3	1	-2	312*
CC(=N/O)/C(=N\O)c1ccc(C)o1	-1	9	-12	nt	242*
Cc1nn(-c2ccc(F)cc2)c(Cl)c1/C=N/NC(=O)c1cccs1	4	68*	-114	nt	1
C[C@]12C=CC(=O)C=C1CC[C@@H]1[C@@H]2CC[C@]2(C)C(=O)CC[C@@H]12	4	1	-20	-7	48*
O=C(NCc1ccccc1)c1ccc2nccnc2c1	-20	4	-21	-10	31*
CCOC(=O)C1CCN(S(=O)(=O)c2ccc3c4c(cccc24)C(=O)N3)CC1	nt	3	-11	-2	-1
COc1ccc(-c2cc3c(=O)n(CC(=O)N4CCN(C)CC4)ncn3n2)cc1	6	-13	-19	101*	0
CC(NC(=O)COC(=O)/C=C/c1ccc(Cl)cc1)c1ccccc1 (centres undefined)	7	-1	-13	-11	32*
COc1cccc(-c2ccc(=O)n(CCCC(=O)NCc3ccccc3Cl)n2)c1	nt	nt	nt	39*	nt
CCC(=O)c1c(O)n(C2CCCCCC2)c(=O)[nH]c1=O	1	-14	-21	-2	81*
CN=c1scc(-c2ccc(OC)cc2)n1/N=C(\C)c1cccnc1	16	4	-49	nt	5
Cc1ccc(S(=O)(=O)N(Cc2cccc(C(F)(F)F)c2)C(=O)N2CCN(C)CC2)cc1	-4	1	-27	2	52*
C=CCC1(O)C(=O)Nc2ccccc21 (centres undefined)	-4	7	-23	-13	55*
CCCN1CCCc2cc(CCNC(=O)C(=O)Nc3ccc(OCC)cc3)ccc21	nt	nt	nt	20	nt
O=c1ccnc(SCc2ccc(O)c3ncccc23)[nH]1	nt	nt	nt	106*	nt
O=C(NC1CC1)C1=C[C@@H](c2ccccc2)C[C@@H](OCc2ccc(CO)cc2)O1	6	2	-19	-5	-1
